Compound activity (PubChem BioAssay)
NSD2 inh: NSD2 (human) methyltransferase inhibition; inhibition, % at 12.5 µM; NSD2 peptide methylation, AlphaScreen, 120 min; 310,000 tested, 0.54% active
MITF act: MITF TRPM1 promoter activation in melanoma cells | SK-MEL-5 TRPM1-promoter luciferase, 24 h; % of positive control, neutral wells = 0 | 300,000 tested, 0.75% active | activation, % at 12.5 µM | AID 588334;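 active means mean activation of at least 80% with every replicate also reaching 80%; inconclusive means mean reaches 80% but some replicate falls short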;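 further: 0% = neutral control wells and 100% = parthenolide positive control wells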
DYRK1A inh: blocks rat Dyrk1A kinase activity; 310,000 tested, 0.43% active; Q63470; AID 504441; inhibition, % at 12.5 µM; ADP-Glo luminescence, NFATc1 peptide;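 further: plate controls were vehicle with enzyme for no effect and no enzyme for full effect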
GSIS activator: GLuc luminescence reporter in INS-1E cells, primary screen for activators of glucose-dependent secretion of insulin; 370,000 tested, 0.61% active; INS-1E GLuc reporter insulin secretion, 2-3 h; activation, % at 16.6 µM;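 active means lowest replicate activation of at least 40%, so every replicate reaches that level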;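 further: 0% = median of neutral control wells and 100% = median of IBMX positive control wells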
Wnt bcat act: activators of Wnt/beta-catenin signaling; Wnt/beta-catenin reporter cell assay, activator, plate reader; activation, % at 9.35 µM; 300,000 tested, 1.2% active; AID 743398; in the data active means activation above about 30%, passing the limit was not always enough; inconclusive means no clear call, values can overlap the other calls;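 further: 0% = neutral control wells and 100% = positive control wells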
miR-122 sensor: blocks miR-122 activity in Huh7 sensor cells; Huh7 miR-122 Renilla luciferase sensor, 48 h; neutral wells = 0, positive control = 100; activation (reporter increase), % at 12.5 µM; 340,000 tested, 0.3% active; AID 602342;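 active means mean replicate activation score at least 90 and every replicate individually at or above 90; inconclusive means only one of the two criteria met; inactive means neither criterion met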;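 further: higher luciferase means less miR-122 activity so hits act as miR-122 inhibitors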
ADP-Glo artifact: interferes with ADP-Glo luciferase readout without Dyrk1A; AC50, µM (highest dose often 12 µM), for the others: at the top dose activity change, negative = inhibition; shares compounds with DYRK1A inh; AID 588348; 1,300 tested, under 10 active; ADP-Glo luciferase artifact assay, no Dyrk1A, luminescence;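 active means fitted half-maximal dose AC50 no more than ten times the top valid tested dose, with luminescence dropping as dose rises; inconclusive means poor fit, or flat fit with 30 to 70% inhibition; inactive means the rest, signal increases included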
* marks the source's active call; other numbers are inactive results; ? = inconclusive; . = not tested or not shown; [ ] = remark or other dose. Most compounds without a hit are left out; they make up all but 2.4% or so of the library. Unless noted, no stated cut-off is given here; in the data, active means inhibition above about 50%; inactive means the rest.

SMILES	NSD2 inh	MITF act	DYRK1A inh	GSIS activator	Wnt bcat act	miR-122 sensor	ADP-Glo artifact
Clc1c(Cl)c(Cl)c2n[nH]nc2c1Cl	10	-1	80*	-43	-1	.	10%
COc1ccc(NC(=O)Nc2cccc3c2O[C@@H](CN(C)S(C)(=O)=O)[C@@H](C)CN([C@H](C)CO)C3=O)cc1	.	.	.	7	.	0[16.7 µM]	.
CCCCC(CC)CN=C(N)NC(N)=NCCCCCCN=C(N)NC(N)=NCC(CC)CCCC (centres undefined)	.	-109	52*	.	.	-22	12%
Cc1ccc(-c2cc(C(=O)N/N=C/c3ccc(Cl)cc3)n[nH]2)o1	7	-5	-2	-12	-1	5	.
COc1ccc2cc3cc(C(=O)NCCN4CCN(Cc5ccccc5)CC4)oc3nc2c1	1	14	52*	.	2	-16	9%
Oc1ccc2c(ccc3[nH]cnc32)c1	.	3	79*	4	3	.	7%
COc1cccc(-c2cc(C(F)(F)F)nc(-n3cc(C)cn3)n2)c1	-2	7	12	-4	5	-4	.
COCC#Cc1cnc2c(c1)C(=O)N([C@H](C)CO)C[C@H](C)[C@H](CN(C)C(=O)c1cnccn1)O2	.	.	.	23	.	-1[16.7 µM]	.
COc1ccc2c3c([nH]c2c1)[C@H](CO)N(Cc1ccc2c(c1)OCO2)CC31CCN(C(=O)Nc2c(C)noc2C)CC1	.	.	.	-20	.	.	.
C[C@@H]1CN([C@H](C)CO)C(=O)Cc2cc(NC(=O)Cc3cn(C)c4ccccc34)ccc2O[C@H]1CN(C)S(C)(=O)=O	.	.	.	-2	.	-5[16.7 µM]	.
CC(C)CC#Cc1ccc2c(c1)O[C@@H](CN(C)C(=O)Cc1ccncc1)[C@H](C)CN([C@@H](C)CO)S2(=O)=O	.	.	.	-10	.	8[16.7 µM]	.
CC(C)(C)C(=O)Nc1cc2nn(-c3ccccc3)nc2cc1Cl	.	-84	0	.	.	-2	.
CCCN1[C@@H]2Cn3c(ccc(-c4ccncc4)c3=O)[C@H]1[C@@H](C(=O)N1CCCCC1)[C@@H]2CO	.	.	.	9	.	1[16.7 µM]	.
CC1CCc2nc(NC(=O)c3ccc(N4C(=O)CCC4=O)cc3)sc2C1 (centres undefined)	-1	0	56*	1	2	-2	6%
Cc1cccc(NC(=O)C2NC(=O)CC2c2ccccc2)c1C (centres undefined)	.	1	59*	0	-4	.	2%
O=C(C[C@@H]1CC[C@H]2[C@@H](COC[C@@H](O)CN2C(=O)c2cnccn2)O1)NCc1ccc(F)cc1	.	.	.	14	.	-1[16.7 µM]	.
OCc1cc(C(O)CNCCCCCCOCCCCc2ccccc2)ccc1O (centres undefined)	.	0	53*	.	-3	2	9%
C[C@H](CO)N1C[C@H](C)[C@@H](CN(C)C(=O)Nc2ccc(F)cc2)Oc2c(NS(=O)(=O)c3cn(C)cn3)cccc2C1=O	.	.	.	-3	.	2[16.7 µM]	.
CC=Cc1ccc2n(c1=O)C[C@@H]1[C@@H](CO)[C@H](C(=O)N(C)C)N(CCC(F)(F)F)[C@H]21 (mixture of isomers)	.	.	.	9	.	.	.
CCOC(=O)c1nnc(-c2ccc(C)cc2)nc1Sc1ccc(Cl)cc1	36	1	55*	.	-3	4	6%
N#Cc1ccc(-c2ccc(C3[C@@H]4CN(C(=O)Nc5ccc(C(F)(F)F)cc5)C[C@H]3N4)cc2)cc1 (some centres undefined)	.	.	.	49	.	.	.
CC(=O)c1cccc(NC(=O)Nc2ccc3c(c2)N(C)C(=O)CS3)c1	0	4	50*	-3	.	-3	8%
COC(=O)c1nccc2c1[nH]c1ccccc12	.	16	66*	8	-1	-3	9%
C[C@@H]1CN([C@@H](C)CO)C(=O)c2cc(NC(=O)Cc3cn(C)c4ccccc34)ccc2O[C@@H]1CN(C)C(=O)Nc1cccc2ccccc12	.	.	.	4	.	5[16.7 µM]	.
COc1ccc(S(=O)(=O)N(C)C[C@@H]2Oc3ccc(NC(=O)Nc4ccc(C(F)(F)F)cc4)cc3CC(=O)N([C@@H](C)CO)C[C@@H]2C)cc1	.	.	.	-10	.	-15[16.7 µM]	.
SMILES	NSD2 inh	MITF act	DYRK1A inh	GSIS activator	Wnt bcat act	miR-122 sensor	ADP-Glo artifact
CCN1C(=O)/C(=C2/Sc3ccccc3N2CC)S/C1=N\c1ncn[nH]1	1	11	61*	.	11	-14	9%
Cc1cccc2nc(-c3cccc(NC(=O)c4ccc(Cl)cc4)c3)cn12	.	3	55*	.	14	-5	4%
O=C(Nc1ccc2ccccc2n1)c1ccccc1	-3	29	51*	5	18	2	8%
C=CS(=O)(=O)c1c2cc(OC)ccc2nc2ccc(OC)cc12	3	.	61*	-34	458*	-6	6%
CCOC(=O)c1ccc2ncc(C(=O)OCC)c(Nc3ccc(N4CCOCC4)cc3)c2c1	8	-7	65*	13	-3	.	6%
C[C@@H]1CCCCO[C@@H](CN(C)C(=O)c2ccccc2)[C@H](C)CN([C@@H](C)CO)C(=O)c2cc(NC(=O)c3ccncc3)ccc2O1	.	.	.	6	.	3[16.7 µM]	.
C=CCn1c(SCC(=O)Nc2nc3ccccc3s2)nc(O)c(CC)c1=O	3	.	51*	.	2	-1	6%
CCN1CCN=C1Nc1ccccc1	.	7	0	.	-3	-1	.
O=c1c(O)c(-c2ccccc2)oc2cc(O)cc(O)c12	.	50	75*	-14	-1	3	6%
C[C@H]1CN([C@@H](C)CO)C(=O)c2cc(-c3cncnc3)cnc2O[C@@H]1CN(C)C(=O)Nc1ccc2c(c1)OCO2	.	.	.	2	.	-3[16.7 µM]	.
CO[C@H]1CN(C)C(=O)c2cc(NC(=O)Nc3c(C)noc3C)ccc2OC[C@@H](C)N(CCC(F)(F)F)C[C@@H]1C	.	.	.	-9	.	.	.
COc1ccc2nc3c(cc2c1)c(NC(=O)c1cccs1)nn3CC(C)C	-11	.	89*	.	.	-3	9%
c1ccc(Cc2nnc3sc(-c4ccc5c(c4)OCCO5)nn23)cc1	.	28	80*	2	1	0	9%
O=C1NC(=O)/C(=C\c2ccc(O)cc2O)S1	102*	1	85*	-34	15	.	8%
Cc1cc(=O)[nH]c2c1c(C)nn2C1CCCCC1	0	-8	15	3	-1	-5	.
O=c1c(O)c(-c2cc(O)c(O)c(O)c2)oc2cc(O)cc(O)c12	.	1	90*	.	2	-5	8%
O=C(NCC1CCCO1)c1ccc2c(c1)N(Cc1ccccc1)C(=O)CS2 (centres undefined)	-8	-4	.	6	-3	-1	.
CCC(=O)N(C)C[C@H]1Oc2cc(-c3cncnc3)ccc2S(=O)(=O)N([C@@H](C)CO)C[C@@H]1C	.	.	.	12	.	-7[16.7 µM]	.
O=c1cc(-c2ccc(O)cc2)oc2c(O)c(O)c(O)c(O)c12	.	-3	54*	23	1	5	10%
CC(=O)c1ccc(O)c(CC=C(C)C)c1	.	5	-11	-1	-2	-2	.
COCC(=O)Nc1ccc2c(c1)OC[C@H](C)N(C(=O)NC(C)C)C[C@H](C)[C@H](OC)CN(C)C2=O	.	.	.	5	.	.	.
Cc1ccccc1/C=N/Nc1ncnc2nc[nH]c12	-4	38	63*	-12	10	1	8%
CO[C@@H]1CN(C)C(=O)c2ccc(NS(=O)(=O)CC(F)(F)F)cc2OC[C@H](C)N(C)C[C@@H]1C	.	.	.	9	.	.	.
COc1ccc(C(=O)NN/C(C)=C/C(=O)c2ccccc2)cc1	1	.	.	.	1	4	.
